Measurements taken from PubChem BioAssay (Tox21).
Several values for one entry are separate records, joined by “and”; a condition that tells them apart may be missing. Identical values can stand only once. Inconclusive results are not listed. Where a call stands in place of a potency, no number is given. Where a structure was tested more than once in an assay, its records may differ in their call. Activity calls are given as the source filed them. Calls follow the shape of the dose curve; as a rule, active = well fitted curve in the direction sought with a large enough effect in the repeat runs; inconclusive = weak or mixed curves; inactive = no such curve, though single readings can be large; an effect the other way counts as inactive or inconclusive.

How the values were obtained:
[1] = A CellTox Green Cytotoxicity Assay to monitor cytotoxicity in HepG2 cells - 32 hour (AID 1224883); also: nearly all actives have a fitted effect of over 50% in size
Procedure, shortened: (§1)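 Nonlytic assay: viable cells exclude the dye, so fluorescence scales with cell death. HepG2 at 600 cells/well, compounds added after 5 h, signal read across 40 h.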

[2] = A CellTox Green Cytotoxicity Assay to monitor cytotoxicity in HEK293 cells - 8 hour (AID 1224884); also: nearly all actives have a fitted effect of over 35% in size
Procedure, shortened: (§2)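 Seeding of HEK293 cells together with cytotoxicity dye preceded a 5 h incubation at 37 C/5% CO2. Test compounds in DMSO were then added and fluorescence monitored across 40 h.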

[3] = qHTS RealTime-Glo MT Cell Viability Assay in HepG2 cells - 16 hour (AID 1224885); also: nearly all actives have a fitted effect of over 50% in size
Procedure, shortened: (§3)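 Compound treatment began 5 h after plating HepG2 cells (600/well) with NanoLuc luciferase and prosubstrate. Plates stayed at 37 C for 40 h; luminescence was captured at six time points, 0 h through 40 h.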

[4] = qHTS RealTime-Glo MT Cell Viability Assay in HEK293 cells - 24 hour (AID 1224886); also: nearly all actives have a fitted effect of over 50% in size
Procedure, shortened: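 Quantitative high-throughput screen of the Tox21 10K library in HEK293: cells and RealTime-Glo reagents plated together, compound added at 5 h, luminescence monitored through 40 h at 37 C.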

[5] = qHTS RealTime-Glo MT Cell Viability Assay in HEK293 cells - 8 hour (AID 1224887); also: nearly all actives have a fitted effect of over 50% in size
Procedure, shortened: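 Tox21 screen in HEK293 using RealTime-Glo MT chemistry, with cells and reagent co-dispensed. Luminescence proportional to viable cell number was captured at intervals during 40 h compound exposure at 37 C.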

[6] = A CellTox Green Cytotoxicity Assay to monitor cytotoxicity in HepG2 cells - 8 hour (AID 1224890); also: nearly all actives have a fitted effect of over 45% in size
Procedure, shortened: as §1

[7] = qHTS assay to identify small molecule antagonists of the estrogen receptor alpha (ER-alpha) signaling pathway using the BG1 cell line in the presence of 0.1 nM 17-beta-estradiol - cell viability counter screen (AID 1259241); also: nearly all actives have a fitted effect of over 40% in size
Procedure, shortened: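 Following 5 days in phenol red-free medium with charcoal-stripped serum, VM7Luc4E2 cells received test compounds alongside 0.1 nM 17beta-estradiol (final) at 37C for 22 hr. Live cells were then quantified via protease-substrate fluorescence.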

[8] = qHTS assay to identify small molecule antagonists of the androgen receptor (AR) signaling pathway using the MDA cell line in the presence of 0.5 nM R1881 - cell viability counter screen (AID 1259242); also: nearly all actives have a fitted effect of over 45% in size
Procedure, shortened: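 R1881 at 0.5 nM final stimulated MDA-kb2 cells during 16 hr compound treatment at 37C. Cytotoxicity read: CellTiter-Fluor fluorescence after 30 min.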

[9] = A CellTox Green Cytotoxicity Assay to monitor cytotoxicity in HEK293 cells - 16 hour (AID 1224888); also: nearly all actives have a fitted effect of over 35% in size
Procedure, shortened: as §2

[10] = qHTS RealTime-Glo MT Cell Viability Assay in HepG2 cells - 0 hour (AID 1224889); also: nearly all actives have a fitted effect of over 50% in size
Procedure, shortened: as §3
Potency is read from the fitted curve at half-maximal effect.

SMILES | Potency [1] | Potency [2] | Potency [3] | Potency [4] | Potency [5] | Potency [6] | Potency [7] | Potency [8] | Potency [9] | Potency [10]
CCC[N+]1(C)CCCCC1 | inactive | inactive | inactive | inactive | inactive | inactive | inactive | inactive |  | 
COc1ccc(N)cc1 | inactive and 245 nM (active) | inactive | inactive | inactive | inactive | inactive | inactive | inactive | inactive | inactive
Nc1ccc(Cl)cc1 | inactive | inactive | inactive | inactive | inactive | inactive | inactive | inactive |  | 
O=[N+]([O-])c1ccccc1O | inactive | inactive | inactive | inactive | inactive | inactive | inactive | inactive | inactive | 
CC[N+]1(C)CCCC1 | inactive | inactive | inactive | inactive and 24.6 µM (active) | inactive | inactive | inactive | inactive |  | 
O=c1nc(O)n(Cl)c(=O)n1Cl | inactive | inactive | inactive | inactive | inactive | inactive | inactive | inactive | inactive | 
OCCOc1ccccc1 | inactive | inactive | inactive | inactive | inactive | inactive | inactive | inactive |  | 
CCCCCCCCn1cc[n+](C)c1 | inactive | inactive | inactive | 3.86 µM (active) and 4.41 µM (active) | inactive | inactive | inactive |  |  | 
COP(=O)(OC)OC=C(Cl)Cl | inactive |  | inactive | inactive | inactive | inactive | inactive | inactive | inactive | inactive
CC(=O)O | inactive |  | inactive | inactive | inactive | inactive | inactive | inactive | inactive | inactive
CCC[N+]1(C)CCCC1 | inactive | inactive | inactive | inactive | inactive | inactive | inactive | inactive | inactive | 
CCC(=O)C(CC(C)N(C)C)(c1ccccc1)c1ccccc1 (stereo unspecified) | 43.8 µM (active) and 48.6 µM (active) and inactive | inactive | inactive |  | inactive | inactive | inactive | inactive |  | 
O=S(=O)(O)O | inactive | inactive | inactive | inactive | inactive | inactive | inactive | inactive | inactive | 
CCCCCCCCCCCCOS(=O)(=O)O | inactive | 48.3 µM (active) and inactive | inactive | inactive | inactive | inactive | inactive | inactive |  | inactive
C[C@]12CCC(=O)C=C1CC[C@@H]1[C@@H]2CC[C@]2(C)C(=O)CC[C@@H]12 | inactive | inactive | inactive | 27.1 µM (active) and inactive | inactive | inactive | inactive | inactive |  | 34.1 µM (active) and 21.9 µM (active) and inactive
Nc1ccc(-c2ccc(N)cc2)cc1 | inactive | inactive | inactive | inactive | inactive | inactive | inactive | inactive |  | inactive
CC[n+]1ccccc1 | inactive | inactive | inactive | inactive | inactive | inactive | inactive | inactive and 30.4 µM (active) |  | 
O=P1(N(CCCl)CCCl)NCCCO1 (stereo unspecified) | inactive |  | inactive | inactive | inactive | inactive | inactive | inactive | inactive | 
CC(Cl)(Cl)C(=O)O | inactive | inactive | inactive | inactive | inactive | inactive | inactive | inactive | inactive | inactive
Cc1cc(-c2ccc(N)c(C)c2)ccc1N | inactive and 43.6 µM (active) | inactive | inactive | inactive | inactive | inactive | inactive | inactive | inactive | 
Cc1cc(Cl)ccc1N | inactive and 38.9 µM (active) | inactive and 34.7 µM (active) | inactive | inactive | inactive | inactive and 43.6 µM (active) | inactive | inactive |  | inactive
CCCC[n+]1ccccc1C | inactive | inactive | inactive | inactive | inactive | inactive | inactive | inactive |  | 
O=C(O)C(Cl)Cl | inactive | inactive | inactive | inactive | inactive | inactive | inactive | inactive |  | inactive

SMILES | Potency [1] | Potency [2] | Potency [3] | Potency [4] | Potency [5] | Potency [6] | Potency [7] | Potency [8] | Potency [9] | Potency [10]
CCOP(=S)(OCC)Oc1ccc2c(C)c(Cl)c(=O)oc2c1 | inactive |  | inactive | 14 µM (active) and 43.6 µM (active) and inactive | 12.4 µM (active) and 38.9 µM (active) and inactive | inactive | inactive | inactive | inactive | 
C1CCC(NC2CCCCC2)CC1 | inactive | inactive | inactive | inactive | inactive | inactive | inactive | inactive |  | 
CC(=O)[O][Hg][c]1ccccc1 | 1.53 µM (active) and 1.95 µM (active) and 1.07 µM (active) |  | 1.72 µM (active) and 1.74 µM (active) and 1.07 µM (active) | 344 nM (active) and 1.1 µM (active) and 239 nM (active) | 433 nM (active) and 1.55 µM (active) and 425 nM (active) | 2.73 µM (active) and 2.19 µM (active) and 1.2 µM (active) | 4.81 µM (active) and 9.69 µM (active) and 11.9 µM (active) | 1.92 µM (active) and 6.11 µM (active) and 2.66 µM (active) | 1.9 µM (active) | 
CCCCCCCCCCCC(=O)O | inactive | inactive | inactive | inactive | inactive | inactive | inactive | inactive |  | inactive
CCCCCCCCCCn1cc[n+](C)c1 | 44.1 µM (active) and 54.9 µM (active) | inactive | inactive | 389 nM (active) | inactive and 1.74 µM (active) | inactive | inactive | inactive |  | inactive
CCCCCCn1cc[n+](C)c1 | inactive |  | inactive | 22.2 µM (active) and 14 µM (active) and 17.7 µM (active) | inactive | inactive | inactive |  | inactive | inactive
O=C(O)c1ccccc1O | inactive | inactive | inactive | inactive | inactive | inactive | inactive | inactive |  | inactive
CCCCCC[n+]1ccccc1 | inactive | inactive | inactive | inactive | inactive | inactive | inactive | inactive |  | inactive
CCCCn1cc[n+](C)c1 | inactive |  | inactive | inactive | inactive | inactive | inactive | inactive | inactive | inactive
CCCCn1cc[n+](C)c1C | inactive |  | inactive | inactive | inactive | inactive | inactive | inactive |  | inactive
CC[N+](CC)(CC)CC | inactive |  | inactive | inactive | inactive | inactive | inactive | inactive |  | 
CCCCCCCCCCCCCCCCn1cc[n+](C)c1 |  |  | inactive and 49.4 µM (active) and 49.1 µM (active) |  | inactive and 55.4 µM (active) and 55.1 µM (active) | inactive and 55.4 µM (active) and 55.1 µM (active) |  | inactive and 34.7 µM (active) and 48.7 µM (active) |  | 
O=C(O)C(Cl)(Cl)Cl | inactive |  | inactive | inactive | inactive | inactive | inactive | inactive |  | 
O=C(O)CC(O)(CC(=O)O)C(=O)O | inactive |  | inactive | inactive | inactive | inactive | inactive | inactive |  | 
N#CS | inactive |  | inactive | inactive | inactive | inactive | inactive | inactive |  | 
O=C(O)CCl | inactive |  | inactive | inactive | inactive | inactive | inactive | inactive |  | inactive
COP(=O)(OC)C(O)C(Cl)(Cl)Cl (stereo unspecified) | inactive |  | inactive | inactive | inactive | inactive | inactive | inactive | inactive | 
CCNc1nc(Cl)nc(NCC)n1 | inactive |  | inactive | inactive | inactive | inactive | inactive | inactive |  | 
CCCC[N+]1(C)CCCC1 | inactive |  | inactive | inactive | inactive | inactive | inactive | inactive | inactive | 
O=c1[nH]c(=O)n(Cl)c(=O)n1Cl | inactive |  | inactive | inactive | inactive | inactive | inactive | inactive |  | inactive
CCCC[n+]1cccc(C)c1 | inactive |  | inactive | inactive | inactive | inactive | inactive | inactive |  | inactive
Nc1ccccc1 | inactive |  | inactive | inactive | inactive | inactive | inactive | inactive |  | 
O=[N+]([O-])O | inactive |  | inactive | inactive | inactive | inactive | inactive | inactive |  | 
